# High-throughput results deposited in PubChem BioAssay by several laboratories.
# In the library only some 1.4% were active in any assay of this set; here they are far more common.
# BJeLR viability: BJeLR cell viability loss; BJeLR (HRASV12) viability, CellTiter-Glo ATP luminescence, 48 h; inhibition, % (test concentration not listed); 300,000 tested, 0.17% active; in the data active = inhibition above about 50%
# CCHFV vOTU inh: CCHFV vOTU protease inhibition. Pep-AMC fluorescence. inhibition, % at 11.5 µM. 370,000 tested, 0.55% active; in the data active = inhibition above about 30%; also: 0% = vehicle wells with enzyme and 100% = no enzyme wells
# 3CLpro inhibitor: SARS-CoV 3CLpro protease inhibition. P0C6X7. recombinant SARS-CoV 3CLpro, quenched FRET peptide cleavage. inhibition, % at 6 µM. 290,000 tested, 0.14% active. AID 1706; in the data active = inhibition above about 12%
# MazEF act: MazEF (E. coli) toxin RNase activation; FAM/BHQ RNA-DNA oligo cleavage fluorescence, 5 h; 350,000 tested, 0.32% active; activation, % at 20 µM; P0AE70; in the data active = activation above about 50%
# Target sequence (P0AE70 whole entry, looked up): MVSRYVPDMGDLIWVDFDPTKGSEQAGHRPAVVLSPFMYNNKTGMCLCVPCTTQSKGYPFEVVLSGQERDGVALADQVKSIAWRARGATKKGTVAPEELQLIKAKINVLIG
# DUSP3 inh: DUSP3 (human) phosphatase inhibition; recombinant VHR phosphatase, pNPP absorbance; 290,000 tested, 0.52% active; P51452; inhibition, % at 13.3 µM; AID 1654; in the data active = inhibition above about 50%
# Target sequence (P51452 whole entry, looked up): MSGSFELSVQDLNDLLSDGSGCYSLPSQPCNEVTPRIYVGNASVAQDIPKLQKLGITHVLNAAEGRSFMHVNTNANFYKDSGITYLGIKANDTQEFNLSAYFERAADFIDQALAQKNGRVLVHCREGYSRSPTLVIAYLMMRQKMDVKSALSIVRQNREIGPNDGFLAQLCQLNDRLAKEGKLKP
# Starred values were filed as active, the others as inactive; · = not tested or not shown; + = active, no number.
SMILES,BJeLR viability,CCHFV vOTU inh,3CLpro inhibitor,MazEF act,DUSP3 inh
CCCOc1ccc2oc(=O)c3c(c2c1)CCCN3C(=O)CN1CCN(C(=O)c2ccco2)CC1,-1,·,-9,·,13
Cc1nn(-c2nc3ccccc3[nH]2)c(=O)c2ccccc12,90*,-12,0,9,14
CCCCOn1c(C)c(C(=O)OCC)c2c3nonc3ccc21,9,9,-1,-11,·
COc1ccc2oc(C(=O)OCC(=O)Nc3cc(S(=O)(=O)N4CCOCC4)ccc3C)c(C)c2c1,4,1,·,61*,·
COc1cccc(N2CCN(CC(=O)NCc3ccc(F)cc3)CC2)c1,·,-4,·,·,·
O=C(CCC1CCCN(C(=O)c2cc(C3CC3)[nH]n2)C1)N1CCN(c2ccccn2)CC1 (stereo not drawn),2,-12,-4,7,52*
CSc1ccccc1NC(=O)C1C2CCC(C2)C1C(=O)O (stereo not drawn),6,-15,4,1,52*
CCCCn1c(N)c(N(CC)C(=O)c2ccccc2C)c(=O)[nH]c1=O,-4,6,-6,13,52*
CC1CN(C(=O)c2cc3cc([N+](=O)[O-])ccc3s2)CC(C)O1 (stereo not drawn),7,-5,2,161*,38
CCc1c(C)c(C#N)c2nc3ccccc3n2c1N(C)C,·,-1,0,-1,-3
O=C(COc1cccc(Cl)c1)N/N=C\c1cc2ccccc2nc1Cl,-1,7,-1,148*,-8
COC(=O)[C@]12C[C@H](CC(=O)N3CCN(C(=O)C4CC4)CC3)C(=O)N(Cc3ccco3)C1=C[C@H](COCc1ccccc1)O[C@@H]2C,·,-2,·,·,·
Cc1noc(C)c1C(=O)OCC(=O)Nc1ccc(C(N)=O)cc1,2,-9,2,9,16
Cc1cc(C)cc(NC(=O)NC2CCN(S(=O)(=O)c3ccc(F)cc3)CC2)c1,·,-3,·,·,·
Cc1cc(C=C2C(=O)NC(=O)NC2=O)c(C)n1-c1ccc2c(c1)OCO2,9,7,3,4,21
COc1ccccc1NC(=O)c1ccc(C)c(S(=O)(=O)N2CCCCC2)c1,3,8,-4,-13,53*
CC(C)CN1C(=O)[C@@]2(CC(=O)N(C)C2c2ccccc2)c2cc(-n3cc(CN(C)C)nn3)ccc21 (stereo partly drawn),·,4,·,·,·
CCS(=O)(=O)N1N=C(c2cccc(NS(C)(=O)=O)c2)CC1c1ccc(C)cc1 (stereo not drawn),-6,-12,-2,67*,16
Cc1ccc(S(=O)(=O)NCc2ccc(C(=O)N3CCN(c4ccccc4)CC3)cc2)cc1,2,13,1,-3,53*
Cc1nc2ccc(C(=O)OCc3ccccc3Br)cc2nc1C,1,-14,-5,60*,32
COc1ccc(CN(CCN2CCOCC2)C(=O)c2cccc(F)c2F)cc1OC,·,-5,·,·,·
CN1CCN(c2ccc3c(c2)Oc2ccccc2CN(Cc2cn(Cc4ccccc4C(F)(F)F)nn2)S3(=O)=O)CC1,·,-4,·,·,·
CCCCN1C2=C(C(=O)CCC2)C(c2ccc(Cl)c(Cl)c2)C2=C1c1ccccc1C2=O (stereo not drawn),10,-11,9,60*,3
CCCCCCCCN1C(=O)[C@@H](CC(=O)NCc2ccccc2)C[C@@]2(C(=O)OC)C1=C[C@H](COCc1ccccc1)O[C@@H]2C,·,24,·,·,·
O=C(COC(=O)C1CCN(S(=O)(=O)c2cccs2)CC1)c1cc2ccccc2o1,-9,-2,0,60*,-1
SMILES,BJeLR viability,CCHFV vOTU inh,3CLpro inhibitor,MazEF act,DUSP3 inh
COC(=O)c1cc(-c2cccc3ccccc23)c(=O)n2c1CCC2,·,-4,·,·,·
COc1ccc(Br)cc1/C=N/n1c(C)nc2ccccc2c1=O,9,6,0,-8,58*
COc1cc2c(cc1OC)C(C)N(C(=O)c1cc3ccccc3o1)CC2 (stereo not drawn),5,4,-1,2,51*
COc1ccc(C(C)c2cn(C)c3ccccc23)cc1 (stereo not drawn),·,1,·,·,·
CCCCCC[C@H](CN(CCCC)S(C)(=O)=O)c1ccccc1,·,26,·,·,·
COC(=O)C1CN(C2CCCC2)CCS(=O)(=O)N1Cc1ccccc1 (stereo not drawn),·,2,·,·,·
CC(OC(=O)c1c2c(nc3ccccc13)/C(=C\c1ccc3c(c1)OCO3)CCC2)C(=O)Nc1ccc(S(N)(=O)=O)cc1 (stereo not drawn),·,·,-22,165*,6
O=C(CSc1ncnc2c1oc1ccccc12)c1cccs1,-2,9,5,-4,32
CCc1nc(C(N)=O)c2[nH]c(=O)n(-c3ccccc3F)c2n1,8,-46,0,9,2
CCc1cc2cc3c(cc2nc1SCC(=O)Nc1c[nH]c(=O)[nH]c1=O)OCO3,-7,-3,5,4,-3
Cc1cc(-n2c(SCC(=O)NCCC3=CCCCC3)nc3n[nH]c(C)c3c2=N)ccc1Cl,59*,-1,3,3,63
CC(=O)N1CCN(c2ccc(NC(=O)c3ccc([N+](=O)[O-])cc3Cl)cc2)CC1,13,-12,-5,4,14
COc1cc2c3nnc(-c4ccc(F)cc4)c-3cn(Cc3cccc(F)c3)c2cc1OC,·,·,1,212*,-21
CCCN(CC1CC1)C(=O)CSc1nnc(-c2ccncc2)n1-c1ccc(OC)cc1,·,-3,·,·,·
COc1ccc(N=c2oc3cc(O)ccc3cc2C(=O)NCC2CCCO2)c(OC)c1 (stereo not drawn),0,-146,3,85*,4
O=c1[nH]c(=O)n(-c2ccc(F)cc2)c(O)c1C=Nc1ccccc1N1CCCC1,5,6,0,206*,-1
CCOc1ccc(/C=C/C(=O)Nc2ccc(OC)cc2[N+](=O)[O-])cc1,3,24,-3,237*,10
CN(C)c1ccc(C(=O)/C=C/c2ccccc2)cc1,-9,7,0,459*,18
CCn1cc(CNC(=O)CSc2nc(-c3ccc(OC)c(OC)c3)cc(C(F)(F)F)n2)c(C)n1,3,-11,1,-1,51*
O=C(CCN1C(=O)/C(=C/c2ccco2)SC1=S)Nc1ccc(C(=O)O)c(O)c1,-4,14,-2,-7,-7
O=C(Nc1cccc(NC(=O)c2ccco2)c1)c1ccccc1,-1,-8,-3,14,58*
CC1=NN(CCC#N)C(=O)/C1=C/c1ccc(N(C)C)cc1,8,4,-4,-52,60*
O=[N+]([O-])c1cc(S(=O)(=O)N2CCCC2)ccc1NN=C1CCCCC1,2,9,-3,10,3
Cc1ccc(-c2nc(-c3ccncc3)no2)cc1C,-10,-7,-5,15,59*
Fc1ccc(Nc2nnc(C(F)(F)F)s2)cc1Cl,18,16,2,9,32
C[C@H]1C(c2ccccc2F)O[C@]2(C[C@H](O)c3ccccc3O2)C[C@@H]1O (stereo partly drawn),·,-2,·,·,·
O=C(Nc1nccs1)c1c(O)c2cccc3c2n(c1=O)CCC3,0,5,-8,·,56*
